From PubChem BioAssay (NCATS)
Records with an inconclusive call do not appear. A call without a number means that no potency is given here. Activity calls are given as the source filed them. Unless noted, calls come from the whole dose curve.

What was measured:
[1] = target: Glucocorticoid receptor (Homo sapiens) (UniProt P04150); experiment: qHTS assay for small molecule antagonists of glucocorticoid receptor signaling (AID 588533; active = well fitted inhibition curve with a large enough effect in the signal ratio, with a control signal flat, not every such curve was filed as active; the % refers to the signal ratio;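 note: cells stimulated with 2 nM dexamethasone as agonist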)
Summary of the method: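 Antagonist-mode qHTS: compound titrations added to GRE-bla HeLa cells, then dexamethasone 2 nM final; 18 h, 37 C. CCF4 FRET fluorescence normalized to dexamethasone and DMSO; IC50 from Hill fit.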

[2] = qHTS assay for small molecule antagonists of peroxisome proliferator-activated receptor delta signaling (AID 588535; active = well fitted inhibition curve with a large enough effect in the signal ratio, with a control signal flat, not every such curve was filed as active; the % refers to the signal ratio;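 for max response: cells co-treated with a PPAR-delta agonist as stimulator during compound exposure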); conditions: HEK293T PPARd-UAS-bla, beta-lactamase FRET ratio, 18 h; 460 nm channel
Summary of the method: (§1)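 HEK293T PPAR-delta-UAS-bla cells, 4000/well, 2% charcoal/dextran FBS; 5 h 37 C; cpd titration; 18 h 37 C; CCF4 2 h RT; FI 460/530 nm; Hill fit → IC50, efficacy.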

[3] = target: Peroxisome proliferator-activated receptor delta (Homo sapiens) (UniProt Q03181); experiment: as above
Summary of the method: as §1

[4] = target: Vitamin D3 receptor (Homo sapiens) (UniProt P11473); experiment: qHTS assay for small molecule antagonists of vitamin D receptor signaling (AID 588541);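 note: receptor activated by calcitriol during compound treatment; series mostly up to about 77 µM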
Summary of the method: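 Antagonist-mode beta-lactamase reporter assay: HEK293T VDR-UAS-bla cells were exposed to titrated compound alongside 1-alpha,25-dihydroxyvitamin D3 at 3 nM final for 16 h. Values were normalized to the 50 nM agonist control and DMSO basal, with IC50 and efficacy from Hill equation fits.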

[5] = target: Peroxisome proliferator-activated receptor gamma (Homo sapiens) (UniProt P37231); experiment: qHTS assay for small molecule agonists of peroxisome proliferator-activated receptor gamma signaling (AID 588536; active = well fitted curve in the direction sought with a large enough effect in the signal ratio, with a control signal flat, not every such curve was filed as active; the % refers to the signal ratio)
Summary of the method: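 Ratiometric blue/green fluorescence (405 nm excitation; 460 and 530 nm emission) from CCF4-loaded HEK293 reporter cells serves as signal. Exposure to test compounds lasts 16 h at 37 C in medium containing 1% charcoal/dextran-treated serum.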

[6] = target: Vitamin D3 receptor (Homo sapiens) (UniProt P11473); experiment: qHTS assay for small molecule agonists of vitamin D receptor signaling (AID 588543)
Summary of the method: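 Agonist-mode beta-lactamase reporter: HEK293T VDR-UAS-bla cells in charcoal-stripped 2% FBS, compound series 16 h 37 C, CCF4 2 h RT. EC50 from Hill fit, scaled against DMSO and 50 nM calcitriol control.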

[7] = target: Peroxisome proliferator-activated receptor gamma (Homo sapiens) (UniProt P37231); experiment: qHTS assay for small molecule antagonists of peroxisome proliferator-activated receptor gamma signaling (AID 588537; active = well fitted inhibition curve with a large enough effect in the signal ratio, with a control signal flat, not every such curve was filed as active; the % refers to the signal ratio;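 note: reporter cells co-stimulated with 50 nM rosiglitazone agonist during compound treatment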)
Summary of the method: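 Antagonist mode, beta-lactamase reporter in HEK293; charcoal/dextran FBS 1%; 3000 cells/well, 37 C 6-6.5 h; cpd titration + rosiglitazone 50 nM final, 16 h 37 C; CCF4, 2 h RT; 460/530 nm; Hill fit → IC50, efficacy.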

Chain of Vitamin D3 receptor (Homo sapiens) (P11473 whole entry, looked up): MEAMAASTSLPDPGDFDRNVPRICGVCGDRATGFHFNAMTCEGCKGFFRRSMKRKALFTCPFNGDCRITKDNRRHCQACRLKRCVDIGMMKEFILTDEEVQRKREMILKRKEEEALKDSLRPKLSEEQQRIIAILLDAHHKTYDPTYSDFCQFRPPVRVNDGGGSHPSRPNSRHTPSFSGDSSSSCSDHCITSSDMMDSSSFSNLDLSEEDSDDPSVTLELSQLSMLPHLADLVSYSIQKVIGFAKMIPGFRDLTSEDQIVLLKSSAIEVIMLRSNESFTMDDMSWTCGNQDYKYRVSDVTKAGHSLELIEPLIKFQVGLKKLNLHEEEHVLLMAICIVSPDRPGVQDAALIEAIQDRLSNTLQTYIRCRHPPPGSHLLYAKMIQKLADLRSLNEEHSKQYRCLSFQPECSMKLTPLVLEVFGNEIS
Chain of Glucocorticoid receptor (Homo sapiens) (P04150 whole entry, looked up): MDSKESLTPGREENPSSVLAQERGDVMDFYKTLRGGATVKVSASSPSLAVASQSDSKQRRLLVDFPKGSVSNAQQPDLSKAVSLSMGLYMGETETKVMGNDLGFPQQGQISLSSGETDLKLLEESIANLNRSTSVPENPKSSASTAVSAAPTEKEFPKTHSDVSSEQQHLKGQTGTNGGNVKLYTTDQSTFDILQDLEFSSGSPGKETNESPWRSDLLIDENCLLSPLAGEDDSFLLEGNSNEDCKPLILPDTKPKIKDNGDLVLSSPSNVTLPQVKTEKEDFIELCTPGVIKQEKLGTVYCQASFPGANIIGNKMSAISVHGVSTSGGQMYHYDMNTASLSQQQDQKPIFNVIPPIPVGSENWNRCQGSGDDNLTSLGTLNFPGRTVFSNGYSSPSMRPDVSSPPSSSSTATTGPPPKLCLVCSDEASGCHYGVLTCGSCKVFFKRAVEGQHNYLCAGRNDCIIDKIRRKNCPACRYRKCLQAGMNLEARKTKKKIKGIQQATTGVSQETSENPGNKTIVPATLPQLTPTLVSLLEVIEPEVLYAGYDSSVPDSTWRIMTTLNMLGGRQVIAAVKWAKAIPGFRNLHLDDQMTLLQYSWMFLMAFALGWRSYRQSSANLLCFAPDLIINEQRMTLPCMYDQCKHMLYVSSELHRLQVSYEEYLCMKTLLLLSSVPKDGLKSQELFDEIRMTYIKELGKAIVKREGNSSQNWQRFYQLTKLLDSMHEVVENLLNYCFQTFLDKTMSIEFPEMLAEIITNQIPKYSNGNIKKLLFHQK
Chain of Peroxisome proliferator-activated receptor delta (Homo sapiens) (Q03181 whole entry, looked up): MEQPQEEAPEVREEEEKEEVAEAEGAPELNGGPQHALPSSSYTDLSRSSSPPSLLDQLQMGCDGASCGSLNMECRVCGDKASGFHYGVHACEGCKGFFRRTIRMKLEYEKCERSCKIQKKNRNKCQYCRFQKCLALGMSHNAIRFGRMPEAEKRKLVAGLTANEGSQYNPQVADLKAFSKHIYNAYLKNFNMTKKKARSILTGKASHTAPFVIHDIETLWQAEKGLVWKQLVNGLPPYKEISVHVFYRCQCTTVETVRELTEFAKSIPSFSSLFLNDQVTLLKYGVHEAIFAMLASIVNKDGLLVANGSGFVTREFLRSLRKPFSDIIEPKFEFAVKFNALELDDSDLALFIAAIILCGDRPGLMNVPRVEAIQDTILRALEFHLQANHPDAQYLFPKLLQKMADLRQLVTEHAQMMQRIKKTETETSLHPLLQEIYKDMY
Chain of Peroxisome proliferator-activated receptor gamma (Homo sapiens) (P37231 whole entry, looked up): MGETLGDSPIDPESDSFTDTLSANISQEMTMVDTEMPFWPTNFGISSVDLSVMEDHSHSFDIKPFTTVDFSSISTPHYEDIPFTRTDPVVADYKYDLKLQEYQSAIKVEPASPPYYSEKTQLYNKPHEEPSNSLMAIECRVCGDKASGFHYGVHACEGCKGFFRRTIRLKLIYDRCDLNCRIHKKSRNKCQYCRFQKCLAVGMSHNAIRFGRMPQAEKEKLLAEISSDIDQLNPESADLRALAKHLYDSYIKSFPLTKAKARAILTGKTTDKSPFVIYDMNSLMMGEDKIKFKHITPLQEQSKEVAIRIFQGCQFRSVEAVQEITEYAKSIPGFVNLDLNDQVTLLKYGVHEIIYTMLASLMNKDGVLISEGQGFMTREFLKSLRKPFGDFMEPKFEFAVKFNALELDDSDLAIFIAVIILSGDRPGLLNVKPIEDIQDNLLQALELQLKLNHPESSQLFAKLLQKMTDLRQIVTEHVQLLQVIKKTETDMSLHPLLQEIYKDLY

| SMILES | outcome [1] | max response [2] [%] | Potency [3] | outcome [4] | outcome [5] | outcome [6] | outcome [7] |
| --- | --- | --- | --- | --- | --- | --- | --- |
| c1ccc2c(c1)Oc1ccccc1S2 | inactive | 19.7 | inactive | inactive | – | – | – |
| Cc1ccc(C)c(N)c1 | inactive | 30.9 | inactive | inactive | inactive | inactive | – |
| C/C=C(/C)C#N | – | 26.2 | inactive | – | inactive | – | – |
| O=[N+]([O-])c1ccccc1CCO | inactive | -6.01 | inactive | inactive | inactive | inactive | – |
| CC(C)C=O | inactive | -3.06 | inactive | inactive | inactive | inactive | – |
| O=C(O)CNC(=O)c1ccc(CO)o1 | – | 35.1 | inactive | – | inactive | – | inactive |
| CC(=O)Nc1ccccc1C | inactive | 8.94 | inactive | – | inactive | inactive | inactive |
| CCCCC(CC)COCC1CO1 (configuration not stated) | inactive | – | – | inactive | inactive | inactive | – |
| O=C(O)/C=C/C(=O)O | inactive | -32 | inactive | inactive | – | – | – |
| NS(=O)(=O)O | inactive | -9.24 | inactive | inactive | inactive | inactive | inactive |
| CC(=O)OC(C)C | inactive | -28.9 | inactive | inactive | inactive | – | – |
| O=Cc1ccccc1Cl | inactive | – | – | – | inactive | inactive | inactive |
| CC(=O)c1ccc([N+](=O)[O-])cc1 | inactive | 10.4 | inactive | inactive | inactive | inactive | – |
| CCCCCCO | inactive | – | – | inactive | inactive | inactive | inactive |
| O=C1OC(=O)c2c(Cl)c(Cl)c(Cl)c(Cl)c21 | – | -11.3 | inactive | – | inactive | – | – |
| CC(=O)c1cc(C)oc1C | inactive | -4.12 | inactive | inactive | inactive | inactive | – |
| C=CCCCC | inactive | 22.6 | inactive | inactive | inactive | inactive | inactive |
| Nc1cc(Cl)c(N)c(Cl)c1 | inactive | 7.4 | inactive | – | inactive | inactive | inactive |

| SMILES | outcome [1] | max response [2] [%] | Potency [3] | outcome [4] | outcome [5] | outcome [6] | outcome [7] |
| --- | --- | --- | --- | --- | --- | --- | --- |
| CCCCC(CC)C(=O)O (configuration not stated) | – | 18 | inactive | – | inactive | – | inactive |
| CCC(C)(C)C | inactive | – | – | – | inactive | inactive | – |
| OC/C(Br)=C(\Br)CO | inactive | – | – | inactive | inactive | inactive | inactive |
| C/C(C=O)=C/c1ccccc1 | inactive | -13.6 | – | inactive | inactive | inactive | inactive |
| S=C([S-])NCCNC(=S)[S-].[Zn+2] | inactive | – | – | – | inactive | inactive | inactive |
| ON=C1CCCCC1 | inactive | -2.32 | inactive | inactive | inactive | inactive | inactive |
| NC(=O)NC(N)=O | – | 34.3 | inactive | – | inactive | – | – |
| CC(C)(O)C(=O)O | inactive | 57.5 | inactive | inactive | – | inactive | – |
| Cc1cccc(C)c1 | inactive | -14.1 | – | – | inactive | – | inactive |
| CC(C)(O)CCC(C)(C)O | inactive | – | – | – | inactive | – | inactive |
| NC(=O)c1ccccc1[N+](=O)[O-] | – | -1.98 | inactive | – | inactive | – | inactive |
| O=Cc1c(Cl)cccc1Cl | inactive | -29.6 | – | inactive | inactive | inactive | inactive |
| CC(=O)c1ccccn1 | – | -20.6 | inactive | inactive | inactive | inactive | – |
| CC1CCCO1 (configuration not stated) | – | 6.05 | inactive | inactive | inactive | inactive | – |
| CC(=O)c1ccccc1[N+](=O)[O-] | – | 4.84 | inactive | inactive | inactive | – | inactive |
| Cc1cccc2cccnc12 | – | -4.69 | – | inactive | inactive | inactive | inactive |
| COC(=O)c1ccccc1 | – | 19.3 | inactive | inactive | inactive | inactive | inactive |
